Results taken from PubChem BioAssay AID1508600 (Functional Genomics Laboratory (NCATS/FGL), 2020).
In all, about 53,000 sequences went through this assay and about 3,700 (7%) were called active. The entries come from a sample that favours actives as a whole. A number with no mark means an inactive call.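 The calls were made as follows: active = gene knockdowns whose robust z-score for IL-1 alpha signal is at least 2 or at most -2, so actives lie on both sides; inactive = the rest.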

assay: Components of the Cytosolic LPS Sensing Pathway: Gene Identification via Genome-wide siRNA Screen; conditions: RAW264.7 macrophages, IL-1a HTRF, actives lie on both sides, screened at 100 nM (by protocol), cells primed 5 h with Pam3CSK4 first;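 also: robust z of the log signal after scaling to non-targeting control siRNA wells of the plate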
In short: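 Using IL-1a HTRF as read-out, the screen measured release from RAW264.7 cells after 48h siRNA knockdown (100 nM), 5 h Pam3CSK4 priming and 24 h cytosolic LipidA. Values were expressed relative to negative-control wells as robust z-scores.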

Sequence | z-score
GGAAUACAUAGCACACGGUTT against Apba2 | 1.06
GGUCUGGAAUGGAGAACAGTT against Suox | 2.73 (active)
GCGACUGUACAACGAAUUGTT against Clp1 | 3.34 (active)
GGCUUUGGCGAUAAGACAUTT against Glud1 | 2.29 (active)
CCACCUGACUUUUGGAAGATT against Coro1b | -1.8
GCCAUGUUAAAUUCUCUACTT against Poln | 0.575
GGAAGAAUGUAAGUAUACCTT against Zscan12 | 1.68
GGCCUAAACCCUUUCAUCUTT against V1rb6 | -0.0202
GGUUUUCUUAAAAUAGGAGTT against Tat | -0.205
AACUCCCUCCCUGUUGUAGTT against A4galt | -0.361
GGAUGAACAACUCUAGGCCTT against Mafk | -0.736
CCUGUAUGGAGUAAUGGAATT against Eif4ebp3 | 0.13
GCGAGAAUUGGACAAAUUATT against Acot12 | 0.784
CGAUGCUGACUGAGAUCAUTT against Rad23a | 1.39
CGAAGGCUUCCCUUUUAUCTT against Tmem150b | 2.67 (active)
GGUUUUAUUAACUCUGUGATT against Olfr1013 | 0.453
GGAGGAAAAUGUCCUUGUUTT against Pth | 0.25
GGAUCUGUAUUGUAAACAATT against Pcmtd2 | 0.463
GGUUAUCCGUGGUAACCAUTT against Taok3 | 0.78
GCUGAUGUAAGUAUUCUAGTT against Pdcl | 0.1
GGUACCAACGUGUAUGGCATT against Gpaa1 | 0.182
GGAGUAGUAGCUGAAUUUGTT against Abcc3 | 0.317
CCGUUGUAUAUACCAGUAUTT against Syt1 | 0.218

Sequence | z-score
GGAUAAGAAGCGAUUUGAATT against Rcn2 | -0.294
CCUGUCCAGGGUUUGACCATT against Man2c1 | -1.12
GGGUGAAGAUUCUCUACAATT against Dctn3 | -0.621
GGCACGUUAUGAAGACCAGTT against Ttc6 | 1.49
GGUCUUUGCUACCAACCUGTT against Fignl1 | -2.15 (active)
GGAGCAAUUGAGAAAGAAGTT against Moap1 | 0.508
GGUGUUACCCUCCUUAGAGTT against Tmem230 | -1.03
CCUGUUAAACAGGACUAGUTT against Tmem263 | -1.51
GGACAGCAGUUUUUACUAGTT against Mllt10 | 0.907
CCACACGUUCCAUUUCUCGTT against Hilpda | -2.65 (active)
GGAGACUGUCAGAAAGUUATT against Olfr1164 | -0.769
GGUGCAAGUUUUUCAGUCUTT against Castor2 | 0.411
GGGACAUUAAUAAACCUGATT against Omg | -0.269
GGAAUUGUUAAUUGUGGGATT against Stau2 | -2.25 (active)
GGAAGUUAGUUUCGUUUUATT against Rprd1b | 2.03 (active)
CGGUGAUGGUUCAUUUGCATT against Zmiz2 | 1.36
GGUCAUAGAGACAGACUACTT against Lcn12 | -0.378
GUGCUUCUGAUCUCCUACATT against Olfr223 | 1
GGUAUGAAACCGUAUAAAUTT against Zfp60 | 0.00529
CCAACCAGACUUAUUUAAUTT against Zfp37 | 1.61
GGAAGUGCUCUGCUGUACATT against Eml6 | 0.655
GGGAACCUCACCAUUAUCATT against Olfr769 | -0.413
GGGAUCUGGAUUUAAUUUGTT against Arf5 | 0.523

Sequence | z-score
GGACUUAUGAGCAAAUAAATT against Rprd1a | 0.494
GCUAAUCGGAUGCUGAAGCTT against Psmb7 | 0.71
GGCACUAAUGGAGAGACUGTT against Nr6a1 | 3.53 (active)
GGAUGAAUAAGGACAGAUUTT against Phospho2 | 0.335
GGAGUACGUGAUUGCUCUGTT against Rcvrn | -2.45 (active)
GCCAAUGACCCAAAUUCUATT against Ppip5k1 | 0.812
GCUAGUUAUCUAAUCUCUGTT against Nuak1 | 2.79 (active)
GGAAUUUUCUUCAUUUGGATT against Pabpc5 | -0.878
CGUGUGUGUCAUGUUACGGTT against Dusp2 | -0.901
GCUACAUGAUGUUCAUACUTT against Srpx | 0.38
GGAGCUGAGCAACAUCACATT against Il13 | -1.35
GGAGUGUUGGAUGCUACCATT against Ache | -1.12
GGAUGAAGGCCAUUCAAACTT against Hnrnpd | 2.04 (active)
GGGAGCAAAUUAGAGAAAUTT against Gsk3b | 0.884
GCCUACACCAGUCCUUUGATT against Baiap2l1 | 0.509
GGGCUCCAAUUUGCUACCATT against Grp | 0.342
GGAGGAUGAUGAGGAGGAUTT against Ppp1r1b | 2.35 (active)
GGUAUUGCUUUCACAUUAUTT against Efr3a | 0.434
GGAUGUAAAGAGGAAUCUCTT against Abca16 | -0.748
GCCUCUCCUGUGAAUGACATT against Erlec1 | -0.699
GGAUGUUGUGGGAAAUGACTT against Plaat1 | -0.27
GCAGGUUCAGGCAGUAAUUTT against Kpna4 | 3.78 (active)
GGCUUUUCACAAAACUGUUTT against Zfp120 | 1.07
